From PubChem BioAssay
NCOA1 inh: inhibitors of human steroid receptor coactivator 1 (SRC1); actives 0.12% (n = 360,000); inhibition, % at 3.6 µM; HEK293 GAL4-SRC1 luciferase reporter, luminescence;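 active = inhibition above the campaign mean plus 3 SD, with each screening campaign given its own cutoff, cut at about 60% in these data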;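 also: 0% = DMSO treated cells and 100% = gossypol at 36 µM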
NCOA3 inh: inhibits human SRC3 coactivator; HEK293 GAL4-SRC3 luciferase reporter, luminescence; AID 588352; Q9Y6Q9; inhibition, % at 3.6 µM; actives 0.17% (n = 360,000);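 active = inhibition above a per-campaign cutoff, the mean of all compounds plus 3 SD, cut at about 60% in these data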;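 also: 0% = DMSO-treated cells and 100% = gossypol-treated cells at 36 µM; higher means less SRC3-driven luciferase light from the GAL4 reporter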
GalR3 antag: blocks the human galanin receptor 3; inhibition, % at 3 µM; actives 0.44% (n = 360,000); O60755; HEK293 GalR3-CNG cAMP membrane potential fluorescence; galR3 body fused to GalR1 C-terminus;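 active = inhibition above the screen-wide average plus 3 SD, cut at about 13% in these data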;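 also: forskolin and galanin both at EC90 stimulate the cells; cAMP rise reported by CNG channel membrane potential dye signal; 0% = forskolin plus galanin with DMSO and 100% = forskolin alone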
NCOA2 inhibitor: inhibits human steroid receptor coactivator 2. Q15596. HEK293 GAL4-SRC2 luciferase reporter, luminescence. inhibition, % at 9 µM. actives 0.17% (n = 370,000). AID 651957;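 active = inhibition above the mean inhibition of all tested compounds plus 3 SD, set per campaign, cut at about 52% in these data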;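 also: 0% = DMSO treated cells and 100% = cells given Gossypol at 36 µM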
COUP-TFII inh: NR2F2 (human) inhibition, primary screen; P24468; HEK293T NGFI-A luciferase reporter, luminescence; inhibition, % at 8.6 µM; actives 0.7% (n = 370,000); AID 686940;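 active = inhibition above a per-plate cutoff, mean inhibition of test wells between control levels plus 3 SD, cut at about 38% in these data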;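 also: cells cotransfected with COUP-TFII expression vector driving the NGFI-A reporter; 0% = median of COUP-TF2 test wells and 100% = reporter-only cells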
NR5A2 inv ag: NR5A2 inverse agonism in reporter assay; O00482; HEK293T StAR-luciferase reporter, LRH-1 transfected, 24 h; inhibition, % at 3.6 µM; actives 0.13% (n = 360,000);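 active = inhibition above the mean inhibition of all tested compounds plus 3 SD, cut at about 73% in these data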;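 also: 0% = DMSO wells and 100% = reporter-only cells lacking LRH-1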
* marks the source's active call; other numbers are inactive results; · = no result given; ! = not confirmed by another sample. Sampled rows, rich in hits. Any-hit rate of the full collection: about 1.1%.

SMILES	NCOA1 inh	NCOA3 inh	GalR3 antag	NCOA2 inhibitor	COUP-TFII inh	NR5A2 inv ag
Cc1nc2c(o1)C(=O)c1ccccc1C2=Nc1ccccc1	37	77*	-4	-16	-5	22
COc1ccc(-c2ccc(=O)[nH]n2)cc1	-1	-39	·	·	·	2
Cc1ccc2cccc(NS(=O)(=O)c3ccccc3)c2n1	·	·	-3	75*	-3	·
CCN(CC)S(=O)(=O)c1cccc(NC(=O)/C=C/c2ccc([N+](=O)[O-])cc2)c1	12	-3	-12	11	17	12
Cc1ccc(O)c(N=Nc2nccs2)c1	73*	64*	-1	23	-62	83*
CCCCCCCCNc1ncnc2[nH]ncc12	25	12	-5	11	38*	12
COc1ccccc1NC1=C(N2CCCCC2)C(=O)c2ccccc2C1=O	74*	80*	·	·	·	97*
COc1cccc(CNC(=O)C2C3C=CC4(CN(Cc5ccccc5)C(=O)C24)O3)c1OC (stereo not drawn)	·	·	·	11	5	·
CN(C)S(=O)(=O)c1ccc(-c2csc(N/N=C/c3ccco3)n2)cc1	59	73*	-5	30	20	1
CCC(=O)NC(c1ccc(C)cc1)c1ccc2cccnc2c1O (stereo not drawn)	41	64*	-7	34	-19	19
CC1(C)C=C2C(N(CC3CC3)C(=N)N2C(=O)OCc2ccccc2)n2c(=O)n(-c3ccccc3)c(=O)n21 (stereo not drawn)	·	·	·	·	-5	·
Cc1cc(N2CCNC[C@H]2C)ccc1N1CCN(Cc2ccccc2)[C@H](C)C1	·	·	-8	10	2	·
N#Cc1ccc(CSc2nnc(-c3cccnc3)n2-c2ccccc2)cc1	1	10	-8	9	19	2
O=C(Nc1ccc(Cl)cc1Cl)OC1CCC12CCC(c1ccccc1)CC2 (stereo not drawn)	·	·	·	·	2	·
CCOc1ccc(OCCC(=O)OCC(=O)N2CCN(S(=O)(=O)c3ccc(C)cc3)CC2)cc1	-18	-6	-1	6	-11	1
c1ccc2sc(-c3csc4c3CCNC4)nc2c1	·	·	·	·	-30	·
COc1ccc(CN(C)C[C@@H]2OCc3cnnn3CCCC(=O)N([C@H](C)CO)C[C@H]2C)cc1	-6	2	-7	-2	9	12
CC1=[N+](C)c2c(ccc3cccnc23)C1(C)C	18	34	24*	14	77*	59
COC(=O)c1cc2c(c3c4cc(C)ccc4n(S(=O)(=O)c4cccc(C)c4)c13)C(=O)N(Cc1ccc(N(C)C)cc1)C2	·	·	2	14	-13	·
CCCC(=O)NC(c1ccccc1Cl)c1ccc2cccnc2c1O (stereo not drawn)	53	47	-11	31	-6	84*
Cc1nnc(Sc2cc(NCCO)c([N+](=O)[O-])c3nonc23)s1	-2	-7	7	7	-1	-1
O=C1C=CC(=O)N1Cc1ccccc1	0	-23	·	-9	61*	-11
O=C1CC(=O)OC(c2ccc([N+](=O)[O-])cc2)O1	-17	78*	·	·	·	9
CN1C(=O)[C@@]2(O[C@H]3c4ccccc4C=CN3C3=C2C(=O)CCC3)c2ccccc21	·	·	-3	-6	-5	·
CC(=O)CSc1nc(N)c(C#N)c(-c2cccs2)c1C#N	23	24	-1	42	9	45
Nc1nc(Cl)cc(NCCc2ccc(O)cc2)n1	-127	11	-4	13	3	-14
O=S(=O)(c1ccc(N=C2NN=C(c3cc(F)ccc3F)CS2)cc1)N1CCOCC1	-15	23	-5	-9	41*	5
Cc1nc2cc(-c3ccc(Cl)cc3)nn2c(C)c1CCC(=O)NC(C)c1ccc2c(c1)OCCO2 (stereo not drawn)	17	13	3	73*	26	2
CC(C)CN1CN2Cc3ccccc3C2CS1(=O)=O (stereo not drawn)	·	·	·	15	-28	·
CCc1cc(=O)[nH]c(SCC(=O)NCC2CCCO2)n1 (stereo not drawn)	11	-42	0	6	20	-25
